Test results published in PubChem BioAssay (NCATS).
Inconclusive results are not listed. Active and inactive are the calls of the source. The call rests on the fitted dose curve; in most records, active means well fitted curve in the direction sought with a large enough effect; inconclusive means small, poorly fitted or top-dose-only effect, or another doubt; inactive means no such curve, though single readings can be large; an effect the other way counts as inactive or inconclusive.

Tests used:
[1] = qHTS of pediatric cancer cell lines to identify multiple opportunities for drug repurposing: Primary screen for LAN-5 cells (AID 1347100); details: LAN-5 neuroblastoma viability, CellTiter-Glo luminescence, 48 h; series mostly up to 46 µM; further: potency means the concentration at half of the fitted maximal effect
In short: (§1)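 Viability after 48 h compound treatment at 37C, 500-1,000 cells/well, read as ATP luminescence with CellTiter-Glo. Primary screens used 11-point (MIPE, 0.78 nM-46 µM) or 8-point (NPC, 0.59 nM-46 µM) final concentrations; follow-up screens used 11-point dilutions.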

[2] = qHTS of pediatric cancer cell lines to identify multiple opportunities for drug repurposing: Primary screen for Rh18 cells (AID 1347102); details: Rh18 rhabdomyosarcoma viability, CellTiter-Glo luminescence, 48 h; series mostly up to 46 µM; further: nearly all actives have a fitted effect of over 65% in size; further: potency means the concentration at half of the fitted maximal effect
In short: as §1

[3] = qHTS of pediatric cancer cell lines to identify multiple opportunities for drug repurposing: Primary screen for OHS-50 cells (AID 1347103); details: OHS-50 osteosarcoma viability, CellTiter-Glo luminescence, 48 h; series mostly up to 57.3 µM; further: nearly all actives have a fitted effect of over 40% in size; further: potency means the concentration at half of the fitted maximal effect
In short: (§2)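 Cells (500-1,000/well) rested 5 h, then received compounds for 48 h; metabolically active cells were measured by CellTiter-Glo luminescence. Final concentrations spanned up to 46 µM (MIPE, 11-point) or 0.59 nM-46 µM (NPC, 8-point) in primary screens, 11-point in follow-ups.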

[4] = qHTS of pediatric cancer cell lines to identify multiple opportunities for drug repurposing: Primary screen for MG 63 (6-TG R) cells (AID 1347105); details: MG 63 (6-TG R) viability, CellTiter-Glo, 48 h; series mostly up to 46 µM; further: nearly all actives have a fitted effect of over 50% in size; further: potency means the concentration at half of the fitted maximal effect
In short: (§3)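 500-1,000 cells/well; 5 h pre-incubation 37 °C/5% CO2; compound pinned; 48 h; CellTiter-Glo, 15 min RT; luminescence. MIPE 11-pt from 0.78 nM, NPC 8-pt from 0.59 nM final. Bortezomib 2.3 µM final as positive control.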

[5] = qHTS of pediatric cancer cell lines to identify multiple opportunities for drug repurposing: Primary screen for control Hh wild type fibroblast cells (AID 1347106); details: Hh wild-type fibroblast viability, CellTiter-Glo luminescence, 48 h; series mostly up to 46 µM;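 further: a drop in luminescence marks cytotoxicity and a rise apparent proliferation; nearly all actives have a fitted effect of over 55% in size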
In short: as §1

[6] = qHTS of pediatric cancer cell lines to identify multiple opportunities for drug repurposing: Primary screen for RD cells (AID 1347104); details: RD rhabdomyosarcoma viability, CellTiter-Glo luminescence, 48 h; series mostly up to 46 µM; further: nearly all actives have a fitted effect of over 55% in size; further: potency means the concentration at half of the fitted maximal effect
In short: as §3

[7] = qHTS of pediatric cancer cell lines to identify multiple opportunities for drug repurposing: Primary screen for Rh30 cells (AID 1347107); details: Rh30 rhabdomyosarcoma viability, CellTiter-Glo luminescence, 48 h; series mostly up to 46 µM; further: nearly all actives have a fitted effect of over 75% in size
In short: as §1

[8] = qHTS of pediatric cancer cell lines to identify multiple opportunities for drug repurposing: Primary screen for BT-12 cells (AID 1347101); details: BT-12 viability, CellTiter-Glo luminescence, 48 h; series mostly up to 57.3 µM; further: nearly all actives have a fitted effect of over 25% in size; further: potency means the concentration at half of the fitted maximal effect
In short: as §2

[9] = qHTS of pediatric cancer cell lines to identify multiple opportunities for drug repurposing: Primary screen for Rh41 cells (AID 1347108); details: Rh41 rhabdomyosarcoma viability, CellTiter-Glo luminescence, 48 h; series mostly up to 46 µM; further: nearly all actives have a fitted effect of over 70% in size; further: potency means the concentration at half of the fitted maximal effect
In short: as §3

[10] = qHTS of pediatric cancer cell lines to identify multiple opportunities for drug repurposing: Confirmatory screen for A673 cells (AID 1347110); details: A673 Ewing sarcoma cell viability; series mostly up to 45.9 µM; further: nearly all actives have a fitted effect of over 65% in size; further: potency means the concentration at half of the fitted maximal effect
In short: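 A673 cells seeded at 500-1,000 cells/well, rested 5 h, then dosed; primary MIPE 11-point (0.78 nM to 46 µM), NPC (0.59 nM to 46 µM); confirmatory 11-point. CellTiter-Glo luminescence after 48 h.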

[11] = qHTS of pediatric cancer cell lines to identify multiple opportunities for drug repurposing: Confirmatory screen for SK-N-MC cells (AID 1347111); details: SK-N-MC cell viability; series mostly up to 45.9 µM;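 further: potency means the concentration at half of the fitted maximal effect; cells exposed to compound for 48 h before the readout; nearly all actives have a fitted effect of over 70% in size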
In short: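 SK-N-MC cells at 500-1,000 cells/well in growth media were pre-incubated 5 h, then exposed to compounds at 11-point dilutions for 48 h at 37 degrees C, 5% CO2. Viability was read as CellTiter-Glo luminescence.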

[12] = qHTS of pediatric cancer cell lines to identify multiple opportunities for drug repurposing: Confirmatory screen for DAOY cells (AID 1347114); details: DAOY medulloblastoma cells viability, cytotoxicity qHTS; series mostly up to 45.9 µM; further: nearly all actives have a fitted effect of over 65% in size; further: potency means the concentration at half of the fitted maximal effect
In short: (§4)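 Viability measured as metabolically active cells via CellTiter-Glo luminescence following 48 hours of compound exposure, 11-point dilutions in confirmatory testing. 500-1,000 cells/well plated 5 hours before dosing; controls were DMSO and 2.3 µM bortezomib.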

[13] = qHTS of pediatric cancer cell lines to identify multiple opportunities for drug repurposing: Confirmatory screen for NB-EBc1 cells (AID 1347115); details: NB-EBc1 neuroblastoma cells, viability (cytotoxicity); series mostly up to 45.9 µM; further: potency means the concentration at half of the fitted maximal effect; nearly all actives have a fitted effect of over 45% in size
In short: as §1

[14] = qHTS of pediatric cancer cell lines to identify multiple opportunities for drug repurposing: Confirmatory screen for BT-37 cells (AID 1347117); details: BT-37 pediatric cancer cells, viability; series mostly up to 45.9 µM; further: potency means the concentration at half of the fitted maximal effect; nearly all actives have a fitted effect of over 55% in size
In short: as §1

[15] = qHTS of pediatric cancer cell lines to identify multiple opportunities for drug repurposing: Confirmatory screen for TC32 cells (AID 1347118); details: TC32 Ewing sarcoma cells viability qHTS; series mostly up to 45.9 µM; further: potency means the concentration at half of the fitted maximal effect; nearly all actives have a fitted effect of over 65% in size
In short: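 Luminescent CellTiter-Glo read-out of metabolically active TC32 cells after 48 h compound exposure. Primary: MIPE 11-point, 0.78 nM–46 µM; NPC 8-point, 0.59 nM–46 µM. Confirmatory: 11-point dilutions.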

[16] = qHTS of pediatric cancer cell lines to identify multiple opportunities for drug repurposing: Confirmatory screen for SJ-GBM2 cells (AID 1347116); details: SJ-GBM2 glioblastoma cells, viability; series mostly up to 45.9 µM; further: nearly all actives have a fitted effect of over 60% in size
In short: as §4

[17] = qHTS of pediatric cancer cell lines to identify multiple opportunities for drug repurposing: Confirmatory screen for NB1643 cells (AID 1347109); details: NB1643 neuroblastoma cell viability; series mostly up to 45.9 µM; further: potency means the concentration at half of the fitted maximal effect; nearly all actives have a fitted effect of over 45% in size
In short: as §1

[18] = qHTS of pediatric cancer cell lines to identify multiple opportunities for drug repurposing: Confirmatory screen for BT-12 cells (AID 1347112); details: BT-12 rhabdoid tumor cells, viability; series mostly up to 45.9 µM; further: nearly all actives have a fitted effect of over 55% in size
In short: as §1

[19] = qHTS of pediatric cancer cell lines to identify multiple opportunities for drug repurposing: Confirmatory screen for LAN-5 cells (AID 1347113); details: LAN-5 neuroblastoma cell viability; series mostly up to 45.9 µM
In short: as §1

Measured: Potency

C=CC[N+]1([C@H]2C[C@H]3[C@@H]4CC[C@H]5C[C@H](O)[C@@H](N6CCOCC6)C[C@]5(C)[C@@H]4CC[C@]3(C)[C@H]2OC(C)=O)CCCC1
inactive: [1] | [2] | [3] | [4] | [5]

Fc1ccc(C(c2ccc(F)cc2)N2CCN(CC=Cc3ccccc3)CC2)cc1
inactive: [1] | [2] | [3] | [6] | [4] | [7]

CCCCCOC(=O)Nc1nc(=O)n([C@@H]2O[C@H](C)[C@@H](O)C2O)cc1F (some centres undefined)
inactive: [1] | [8] | [2] | [3] | [6] | [5] | [7]

C#C[C@]1(O)CC[C@H]2[C@H]3CCc4cc(OC)ccc4[C@H]3CC[C@@]21C
inactive: [1] | [8] | [2] | [5] | [7] | [9]

Nc1ccn([C@@H]2O[C@H](CO)[C@@H](O)[C@H]2O)c(=O)n1
active: [1] 0.0935 µM | [3] 13.7 µM | [10] 0.657 µM | [11] 2.61 µM | [13] 3.29 µM | [14] 0.329 µM | [15] 0.329 µM
inactive: [2] | [6] | [4] | [5] | [7] | [9] | [12]

CN1C(=O)C[C@H](C(=O)N[C@@H](Cc2cnc[nH]2)C(=O)N2CCC[C@@H]2C(N)=O)NC1=O
active: [1] 20.9 µM
inactive: [2] | [3] | [4] | [5] | [7]

O=S(=O)(NCCNCC=Cc1ccc(Br)cc1)c1cccc2cnccc12
inactive: [5]
active: [1] 20.9 µM | [2] 16.6 µM | [3] 7.69 µM | [6] 18.7 µM | [4] 14.8 µM

NS(=O)(=O)c1cc(Cl)c(Cl)c(S(N)(=O)=O)c1
inactive: [1] | [2] | [3] | [6] | [4] | [5] | [7] | [9]

CN1CC(=O)N2C(Cc3c([nH]c4ccccc34)[C@H]2c2ccc3c(c2)OCO3)C1=O (some centres undefined)
inactive: [1] | [8] | [2] | [6] | [5] | [7]

FC(F)(F)c1ccc(C=Cc2nc(COc3ccc(CCCCn4ccnn4)cc3)co2)cc1
inactive: [5] | [16]
active: [1] 0.0059 µM | [8] 0.0061 µM | [3] 0.0077 µM | [6] 0.0118 µM | [9] 0.469 µM | [11] 1.17 µM | [12] 0.261 µM | [13] 0.369 µM

CCN(CC)CCCCNc1nc2cc(Cl)c(Cl)cc2nc1-c1ccc(-c2cccs2)s1
active: [1] 26.4 µM | [8] 34.3 µM | [2] 18.7 µM | [3] 19.3 µM | [6] 18.7 µM | [4] 18.7 µM | [9] 23.5 µM

O=c1cc(-c2ccc(O)c(O)c2)oc2cc(O)cc(O)c12
inactive: [1] | [8] | [2] | [6] | [4] | [5] | [7]

COc1ccc2ccc(=O)oc2c1CC=C(C)C
inactive: [5] | [7]
active: [1] 29.6 µM | [8] 24.3 µM | [3] 24.3 µM

CC1(C)CC(=O)c2c(C(F)(F)F)nn(-c3ccc(C(N)=O)c(NC4CCC(O)CC4)c3)c2C1 (centres undefined)
active: [1] 0.148 µM | [2] 0.264 µM | [3] 0.306 µM | [6] 0.0743 µM | [9] 0.296 µM | [17] 0.165 µM | [10] 0.147 µM | [11] 0.165 µM | [19] 0.185 µM | [13] 0.261 µM | [14] 0.104 µM | [15] 0.165 µM
inactive: [18] | [12]

COc1cccc(OC)c1-c1cc(C(=O)NC2(C(=O)O)C3CC4CC(C3)CC2C4)nn1-c1ccnc2cc(Cl)ccc12 (centres undefined)
inactive: [1] | [2] | [3] | [6] | [4] | [7] | [9]

CCOC(=O)[C@H](CCc1ccccc1)N[C@@H](C)C(=O)N1CCCC1C(=O)O (some centres undefined)
active: [17] 7.37 µM | [10] 4.14 µM | [11] 14.7 µM | [19] 9.27 µM | [15] 7.37 µM
not listed: [8] | [13] | [14] | [16] | [18]
inactive: all other assays above

CN(C)CCCNC(=O)c1ccc(-c2cc(O)c3ncccc3c2)cc1
inactive: [1] | [2] | [4]

CCC(c1ccc(O)cc1)C(CC)c1ccc(O)cc1 (centres undefined)
inactive: [1] | [2] | [5] | [7] | [9] | [10]
active: [3] 27.3 µM | [11] 9.27 µM | [14] 10.4 µM | [15] 3.69 µM

CCn1c(-c2nonc2N)nc2cncc(CNC3CCNCC3)c21
active: [1] 20.9 µM
inactive: [3] | [5]
